BAZ2B inh – blocks human BAZ2B; AID 504333; Q9UIF8; actives 4.4% (n = 360,000); AlphaScreen BAZ2B-H3K14Ac peptide displacement; Potency, µM (series often up to 114 µM), for the others: at the highest dose activity change, negative = inhibition, actives largely listed as inhibitors; also: potency is read from the fitted curve at half-maximal effect; % is scaled to controls: 0 for no effect and ±100 for the full control effect; nearly all actives have a fitted effect of over 60% in size
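AlphaScreen luminescence quantifies BAZ2B engagement of H3K14Ac peptide; the protein and biotinylated peptide are both at 50 nM final, buffer PBS pH 7.4 with 0.01% Tween-20, all steps at room temperature.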
G9a block – G9a (human) methyltransferase inhibition. Potency, µM (series often up to 102 µM), for inactives: top-dose activity, negative = inhibition, most hits filed as inhibitors. Q96KQ7. G9a H3K9 monomethylation, AlphaScreen, 2 h. actives 8.8% (n = 350,000); also: potency is read from the fitted curve at half-maximal effect; % is scaled to controls: 0 for no effect and ±100 for the full control effect; nearly all actives have a fitted effect of over 75% in size
Target sequence (Q96KQ7 913-1193 limits assumed): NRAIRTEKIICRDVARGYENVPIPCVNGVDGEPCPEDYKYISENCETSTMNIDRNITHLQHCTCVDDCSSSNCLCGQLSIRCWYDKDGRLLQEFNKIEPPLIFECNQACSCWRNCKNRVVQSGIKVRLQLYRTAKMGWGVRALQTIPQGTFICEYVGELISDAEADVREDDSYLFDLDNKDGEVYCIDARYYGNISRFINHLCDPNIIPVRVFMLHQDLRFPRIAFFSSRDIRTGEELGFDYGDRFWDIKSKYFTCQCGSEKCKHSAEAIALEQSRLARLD
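Compounds were preincubated with 20 nM G9a for 15 min, after which biotinylated H3K9 peptide (500 nM) and SAM (20 uM) started a 2 h room-temperature reaction. Monomethylated product was quantified by antibody-based AlphaScreen chemiluminescence.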
PI5P4Ka inh – inhibitors of human PI5P4K alpha; PI5P4Kalpha enzyme, ADP-Glo luminescence, 60 min; stronger effect = lower value; max response, %; actives 1.2% (n = 330,000); active = max response of -50% or lower; inconclusive = between -30% and -50%; inactive = -30% or higher; also: value at the top dose of about 77 µM; % is scaled to controls: 0 for no effect and ±100 for the full control effect
Target sequence (P48426 whole entry, looked up): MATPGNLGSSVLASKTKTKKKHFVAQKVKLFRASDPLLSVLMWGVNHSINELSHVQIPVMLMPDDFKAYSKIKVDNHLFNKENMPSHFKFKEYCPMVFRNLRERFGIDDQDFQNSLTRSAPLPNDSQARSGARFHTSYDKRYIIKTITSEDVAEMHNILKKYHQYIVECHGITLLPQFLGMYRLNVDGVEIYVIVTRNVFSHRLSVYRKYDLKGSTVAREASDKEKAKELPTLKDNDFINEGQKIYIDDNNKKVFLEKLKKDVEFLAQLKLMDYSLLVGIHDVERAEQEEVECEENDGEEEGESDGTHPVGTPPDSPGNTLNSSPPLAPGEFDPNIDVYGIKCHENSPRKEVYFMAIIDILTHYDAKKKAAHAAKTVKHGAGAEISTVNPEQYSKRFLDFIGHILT
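qHTS, 1536-well: enzyme/substrate mix, compound by pin tool, 5 microM ATP final; RT 60 min; ADP-Glo reagents 1 (45 min) then 2 (30 min); luminescence.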
JMJD2A Tudor inh – JMJD2A Tudor domain (human) inhibition | actives 4.4% (n = 390,000) | AID 504339 | AlphaScreen JMJD2A-Tudor / H3K4me3 peptide binding | O75164 | Potency, µM (titrated, usually from 114 µM), for the others: top-dose activity change, negative = inhibition, usual class: inhibitors; also: potency is read from the fitted curve at half-maximal effect; % is scaled to controls: 0 for no effect and ±100 for the full control effect; nearly all actives have a fitted effect of over 50% in size
PLK1 PBD inh – blocks phosphopeptide binding to human PLK1 polo-box domain | P53350 | Plk1 PBD binding of FITC phosphopeptide, fluorescence polarization | Potency, µM, for the others: max response, negative = inhibition, most hits filed as inhibitors | actives 2.8% (n = 360,000) | AID 720504; also: potency is read from the fitted curve at half-maximal effect; series mostly up to about 57 µM; % is scaled to controls: 0 for no effect and ±100 for the full control effect; nearly all actives have a fitted effect of over 65% in size
HP1b chromo inh – inhibitors of HP1-beta chromodomain binding to methylated histone tails; P83916; AlphaScreen HP1-beta / biotin-H3K9me3 peptide binding; actives 0.56% (n = 390,000); Potency, µM (top dose mostly 114 µM), for inactives: at the top dose activity change, negative = inhibition, hits mostly inhibitors; also: potency is read from the fitted curve at half-maximal effect; nearly all actives have a fitted effect of over 70% in size
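Compound inhibition of the preformed complex between 50 nM HP1-beta and 50 nM biotinylated H3K9me3 peptide was read by AlphaScreen. Buffer was PBS pH 7.4 with 0.01% Tween-20. Incubations ran 30 min at room temperature, with 10 ug/mL donor/acceptor beads.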
* = called active by the depositor; ? = inconclusive; . = no result shown; [ ] = another dose, or the depositor's remark. Hits are enriched below; roughly 12% of the tested compounds scored in any of these assays. Unless noted, calls follow the shape of the dose curve; as a rule, active = well fitted curve in the direction sought with a large enough effect; inconclusive = small, poorly fitted or top-dose-only effect, or another doubt; inactive = no such curve, though single readings can be large; an effect the other way counts as inactive or inconclusive.

SMILES	BAZ2B inh	G9a block	PI5P4Ka inh	JMJD2A Tudor inh	PLK1 PBD inh	HP1b chromo inh
FC(F)(F)c1cnc(NNC(=S)Nc2cccnc2)c(Cl)c1	-1%	22µM*	-17	-35%	?	-2%
NCCSC1CC(=O)N(c2ccc(Cl)c(Cl)c2)C1=O (stereo unspecified)	?	35µM*	2	-10%	-16%	58%
COc1ccc(C(=O)CSc2cc(C)[nH]c(=O)n2)cc1	50µM*	?	-63*	?	-27%	-13%
Cc1ccc(OCCCNCCO)c(Br)c1	0%	-33%[59 µM]	9	-7%	-3%	36%
O=C(Nc1c(-c2ccccc2)[nH][nH]c1=O)c1ccc(Br)cc1	.	.	-2	.	-23%	.
COc1ccc(CNc2ccc3c(c2)ncn3-c2ccccc2OC)cc1	40µM*	?	.	28µM*	-5%	?
O=C(Nc1ccc(Nc2ccccc2)cc1)c1cc([N+](=O)[O-])ccc1Cl	40µM*	-23%	9	?	-9%	19%
C#CCOCCOCCOCCNc1nc(N2CCOCC2)nc(N2CCN(C(=O)[C@H]([C@@H](C)CC)n3cc([C@@H](N)Cc4ccc(O)cc4)nn3)CC2)n1	-20%	?	-4	-24%	-13%	30%
COc1ccc(OC)c(NC(=O)NC2CCCc3ccccc32)c1 (stereo unspecified)	-17%	46%	-4	-13%	-10%	22%
C=CCNc1nc(C(=O)OCC(=O)Nc2cccc(SC)c2)cs1	79µM*	56µM*	-4	?	-6%	1%
Cc1cccc(CNC(=O)CN2C(=O)CSc3c2c(C)nn3-c2ccccc2)c1	-4%	11%[59 µM]	.	-14%	.	-8%
O=C(COC(=O)CSc1ccc(F)cc1)NNC(=O)c1ccc([N+](=O)[O-])cc1	4%	0%	1	-2%	-22%	42%
CCN(Cc1ccccc1)C(=O)Cn1c(=O)n(-c2ccc(Cl)cc2)c(=O)c2c(C)c(C(=O)N(C)C)sc21	-5%	11%[59 µM]	.	13µM*	.	7%
N#Cc1c(-c2ccccc2)cc(-c2ccccc2)nc1SCC(O)CS(=O)(=O)Cc1ccccc1 (stereo unspecified)	-14%	4.5µM*	.	-25%	.	-17%
CCN(CC)CCCNCC(=O)Nc1ccc(OC)c(Cl)c1	50µM*	8.9µM*	.	.	.	.
O=S(=O)(c1ccc(-c2csc(=Nc3ccc(F)cc3)n2CCCCCCO)cc1)N1CCCC1	?	13µM*	.	40µM*	.	?
Cc1cc(C)nc(NS(=O)(=O)c2cccs2)c1	-4%	56µM*	-14	-6%	-8%	8%
Fc1ccc(-c2ccc(CNCCSc3nnnn3-c3ccccc3)o2)cc1	35µM*	13µM*	.	?	.	-15%
COC(=O)c1c(NC(=O)C2CCCO2)sc2c1CCC2 (stereo unspecified)	-4%	-10%[59 µM]	-4	-17%	-5%	2%
COc1ccc(S(=O)(=O)Nc2ccccc2C(N)=O)cc1OC	-1%	23%	-20	1%	1%	40%
O=C(O)CSc1nnc(CSc2nc3ccccc3s2)n1-c1ccccc1	-9%	35µM*	-16	2%	3%	46%
O=C1Nc2ccccc2Nc2ncccc21	-30%	?	-11	-5%	-2%	44%
COc1ccc(C2NC(=O)c3ccccc3N2)cc1OC (stereo unspecified)	4%	-15%[59 µM]	-7	15%	-7%	44%
COc1ccccc1N1CCN(C(c2cccs2)C(C)NC(=O)c2ccncc2)CC1 (stereo unspecified)	-22%	-2%	1	-24%	-13%	27%
CC(C)CC(=O)Nc1nnn(C)n1	-2%	?	1	-11%	-1%	32%
SMILES	BAZ2B inh	G9a block	PI5P4Ka inh	JMJD2A Tudor inh	PLK1 PBD inh	HP1b chromo inh
Cc1cccc(C)c1OCCn1c(C2CC(=O)N(c3cccc(Cl)c3)C2)nc2ccccc21 (stereo unspecified)	-9%	-34%[59 µM]	.	-21%	.	21%
Nc1nc(SCC(=O)c2c(N)n(C3CC3)c(=O)[nH]c2=O)n[nH]1	10%	11µM*	-7	-6%	-12%	29%
CCOc1ccc(N2C(=O)CC(Sc3ncccn3)C2=O)cc1 (stereo unspecified)	5%	-17%[59 µM]	0	-23%	-10%	57%
COc1cc(OC)c(NC(C)C(=O)NCc2ccccc2)cc1Cl (stereo unspecified)	?	?	0	-28%	-8%	14%
CCn1c(C)cc2c(c1=O)C(c1ccncc1)C(C#N)=C(N)O2 (stereo unspecified)	6%	40µM*	-3	2%	-6%	33%
Oc1cccc(C(Nc2nccs2)c2ccc3cccnc3c2O)c1 (stereo unspecified)	28µM*	?	-23	32µM*	?	?
CCC(=O)Nc1ccc(NC(=O)Cc2ccccc2)cn1	?	56µM*	-1	-4%	-5%	16%
O=C(O)c1c2c(nc3ccc(S(=O)(=O)N4CCC(C(=O)NC5CCCCCC5)CC4)cc13)CCCC2	50µM*	40µM*	-27	?	?	4%
CSc1nc2[nH]ncc2c(=O)[nH]1	3%	-18%[59 µM]	2	-9%	-18%	30%
COc1cc(/C=C(\C#N)C(=O)c2c(C)[nH]c3ccccc23)cc(OC)c1OC	-13%	45µM*	8	28µM*	?	?
CCCCn1c2ccc(F)cc2c2nnc(SCCN3CCOCC3)nc21	-6%	40µM*	-14	-18%	?	26%
CN1CCN/C1=C(/C(Cl)=C(Cl)Cl)[N+](=O)[O-]	-27%	13µM*	-15	?	-7%	36%
COc1ccc(NC(=O)CS(=O)(=O)Cc2ccccc2)c([N+](=O)[O-])c1	-6%	.	1	-8%	-20%	11%
O=C1CN(C(=O)c2ccccc2)c2ccccc2N1	5%	6%[59 µM]	-5	-3%	-4%	18%
CN(C)S(=O)(=O)c1cccc(NC(=O)c2cccc(S(=O)(=O)N3CCCCCC3)c2)c1	1%	-48%	-2	-21%	-7%	18%
CCc1nnc(NC(=O)/C=C/c2ccco2)s1	4%	50µM*	-11	-11%	-9%	38%
Cc1ccc(S(=O)(=O)c2cc3cc(C(=O)Nc4ccc(C)cc4C)ccc3oc2=O)cc1	-9%	-22%[59 µM]	.	-8%	.	14%
O=C(O)CCn1cc(/C=C2/NC(=S)N(c3ccccc3)C2=O)c(-c2ccccc2)n1	-37%	22µM*	-15	?	-16%	1%
N#CCCn1c(=O)c(-c2cccc(C#N)c2)nc2cnc(N3CCOCC3)nc21	.	8%[0.501 µM]	.	.	.	.
O=C(NCc1ccccc1)C1C(c2ccc3c(c2)OCO3)=Nc2ccccc2N1C(=O)c1ccco1 (stereo unspecified)	.	.	1	.	-1%	.
CCCC[C@@H](C=O)NC(=O)[C@H](CC(C)C)NC(=O)[C@H](CC(C)C)NC(C)=O	.	33%[59 µM]	.	.	.	.
